Of roughly 7,900 targets only a part is listed; those with a hit were picked by preference. About 0.6% of all pairs of compound and target were hits.
Assays:
Test in all cases: log2 fold change, soluble protein after heating vs DMSO (PISA); higher = thermal stabilisation; K562 cells, 10 uM, 30 min; active = over 0.2 and 3.5 SD of the protein, either way, in both replicates (recomputed)
bafetinib = compound: Cc1ccc(NC(=O)c2ccc(CN3CC[C@H](N(C)C)C3)c(C(F)(F)F)c2)cc1Nc1nccc(-c2cncnc2)n1 [bafetinib]
In short: (§1)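 K562 cells at 2×10^6 cells/mL were treated with 10 μM compound for 30 min. Aliquots were heated for 3 min across 48°C-58°C, pooled, and extracted in PBS with 0.5% NP-40 at 4°C; soluble protein was the supernatant after 21,000xg for 90 min. Soluble protein was quantified by TMTpro 16plex LC-MS/MS with channel sums equalised, and reported as log2 fold change in thermal stability against DMSO controls, with values from duplicates.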

[1] = compound: Cc1cccc(CC(=O)N2CCc3c2ccc(-c2cn(C)c4ncnc(N)c24)c3F)n1
In short: as §1

nilotinib = compound: Cc1cn(-c2cc(NC(=O)c3ccc(C)c(Nc4nccc(-c5cccnc5)n4)c3)cc(C(F)(F)F)c2)cn1 [nilotinib]
In short: as §1

[2] = compound: Cc1nc(Nc2n[nH]c3c2CN(C(=O)N[C@H](CN(C)C)c2ccccc2)C3(C)C)c2sccc2n1
In short: as §1

dasatinib = compound: Cc1nc(Nc2ncc(C(=O)Nc3c(C)cccc3Cl)s2)cc(N2CCN(CCO)CC2)n1 [dasatinib]
In short: as §1

[3] = compound: Cc1ncc(-c2ccnc(Nc3ccc(S(C)(=O)=O)cc3)n2)n1C(C)C
In short: as §1

[4] = compound: Cn1cc(-c2ccc3c(c2)CCN3C(=O)Cc2cccc(C(F)(F)F)c2)c2c(N)ncnc21
In short: as §1

[5] = compound: Cn1cc(-c2ccc3nnc(C(F)(F)c4ccc5ncccc5c4)n3n2)cn1
In short: as §1

mubritinib = compound: FC(F)(F)c1ccc(/C=C/c2nc(COc3ccc(CCCCn4ccnn4)cc3)co2)cc1 [mubritinib]
In short: as §1

tipifarnib = compound: Cn1cncc1[C@@](N)(c1ccc(Cl)cc1)c1ccc2c(c1)c(-c1cccc(Cl)c1)cc(=O)n2C [tipifarnib]
In short: as §1

UniProt Q93075, sequence (Q93075 whole entry, looked up): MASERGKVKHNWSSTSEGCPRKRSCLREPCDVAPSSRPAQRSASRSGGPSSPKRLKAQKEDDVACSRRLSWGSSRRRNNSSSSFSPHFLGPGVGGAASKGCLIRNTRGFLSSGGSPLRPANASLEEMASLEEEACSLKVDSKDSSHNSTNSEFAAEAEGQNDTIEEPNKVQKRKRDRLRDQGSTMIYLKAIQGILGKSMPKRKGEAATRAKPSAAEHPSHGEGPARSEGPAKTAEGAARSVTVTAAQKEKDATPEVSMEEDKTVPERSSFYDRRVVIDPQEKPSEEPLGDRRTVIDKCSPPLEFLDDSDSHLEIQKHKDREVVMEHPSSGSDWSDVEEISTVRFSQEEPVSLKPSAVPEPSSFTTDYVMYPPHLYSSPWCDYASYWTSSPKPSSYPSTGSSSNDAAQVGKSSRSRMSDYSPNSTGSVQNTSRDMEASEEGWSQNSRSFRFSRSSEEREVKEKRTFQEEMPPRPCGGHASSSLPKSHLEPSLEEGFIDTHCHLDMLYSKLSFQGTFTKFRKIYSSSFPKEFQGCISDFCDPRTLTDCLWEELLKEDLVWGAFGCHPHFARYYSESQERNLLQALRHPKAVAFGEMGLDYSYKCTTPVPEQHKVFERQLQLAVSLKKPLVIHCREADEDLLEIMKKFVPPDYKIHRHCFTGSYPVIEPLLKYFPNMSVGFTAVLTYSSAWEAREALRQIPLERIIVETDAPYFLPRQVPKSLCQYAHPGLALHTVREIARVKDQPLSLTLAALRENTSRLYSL
UniProt P20226, sequence (P20226 whole entry, looked up): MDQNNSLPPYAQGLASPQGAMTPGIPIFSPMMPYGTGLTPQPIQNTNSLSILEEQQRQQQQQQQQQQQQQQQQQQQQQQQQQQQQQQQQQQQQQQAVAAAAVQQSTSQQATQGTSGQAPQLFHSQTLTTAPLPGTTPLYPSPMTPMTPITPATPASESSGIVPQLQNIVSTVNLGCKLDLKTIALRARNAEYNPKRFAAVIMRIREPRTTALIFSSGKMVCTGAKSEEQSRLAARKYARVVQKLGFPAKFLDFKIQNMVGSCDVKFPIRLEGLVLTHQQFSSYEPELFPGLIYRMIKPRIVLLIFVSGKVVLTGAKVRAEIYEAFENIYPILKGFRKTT
UniProt Q6J4K2, sequence (Q6J4K2 whole entry, looked up): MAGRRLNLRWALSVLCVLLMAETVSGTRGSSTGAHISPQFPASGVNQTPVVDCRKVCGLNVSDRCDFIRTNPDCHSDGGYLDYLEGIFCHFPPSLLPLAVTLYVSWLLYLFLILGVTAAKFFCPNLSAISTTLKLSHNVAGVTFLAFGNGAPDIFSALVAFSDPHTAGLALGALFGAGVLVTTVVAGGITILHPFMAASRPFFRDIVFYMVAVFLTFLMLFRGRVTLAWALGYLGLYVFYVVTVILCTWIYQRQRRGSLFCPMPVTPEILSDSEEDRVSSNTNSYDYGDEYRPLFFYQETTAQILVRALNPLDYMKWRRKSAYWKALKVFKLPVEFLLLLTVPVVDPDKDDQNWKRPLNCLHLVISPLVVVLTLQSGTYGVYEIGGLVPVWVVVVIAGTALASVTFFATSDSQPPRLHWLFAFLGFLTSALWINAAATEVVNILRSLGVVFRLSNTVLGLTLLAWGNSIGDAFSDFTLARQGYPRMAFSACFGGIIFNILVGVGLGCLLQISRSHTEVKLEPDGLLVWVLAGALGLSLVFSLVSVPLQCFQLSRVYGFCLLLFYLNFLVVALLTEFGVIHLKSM
UniProt Q8N357, sequence (Q8N357 whole entry, looked up): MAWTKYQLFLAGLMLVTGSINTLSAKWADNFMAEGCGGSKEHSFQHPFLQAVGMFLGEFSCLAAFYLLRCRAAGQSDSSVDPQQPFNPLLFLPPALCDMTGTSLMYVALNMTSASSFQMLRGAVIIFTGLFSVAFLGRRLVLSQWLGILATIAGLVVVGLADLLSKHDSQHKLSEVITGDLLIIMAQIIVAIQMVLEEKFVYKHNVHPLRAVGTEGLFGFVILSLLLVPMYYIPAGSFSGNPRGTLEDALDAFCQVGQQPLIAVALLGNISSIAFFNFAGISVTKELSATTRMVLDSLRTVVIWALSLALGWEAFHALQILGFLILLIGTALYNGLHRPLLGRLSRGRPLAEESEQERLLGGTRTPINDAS
UniProt P51532, sequence (P51532 whole entry, looked up): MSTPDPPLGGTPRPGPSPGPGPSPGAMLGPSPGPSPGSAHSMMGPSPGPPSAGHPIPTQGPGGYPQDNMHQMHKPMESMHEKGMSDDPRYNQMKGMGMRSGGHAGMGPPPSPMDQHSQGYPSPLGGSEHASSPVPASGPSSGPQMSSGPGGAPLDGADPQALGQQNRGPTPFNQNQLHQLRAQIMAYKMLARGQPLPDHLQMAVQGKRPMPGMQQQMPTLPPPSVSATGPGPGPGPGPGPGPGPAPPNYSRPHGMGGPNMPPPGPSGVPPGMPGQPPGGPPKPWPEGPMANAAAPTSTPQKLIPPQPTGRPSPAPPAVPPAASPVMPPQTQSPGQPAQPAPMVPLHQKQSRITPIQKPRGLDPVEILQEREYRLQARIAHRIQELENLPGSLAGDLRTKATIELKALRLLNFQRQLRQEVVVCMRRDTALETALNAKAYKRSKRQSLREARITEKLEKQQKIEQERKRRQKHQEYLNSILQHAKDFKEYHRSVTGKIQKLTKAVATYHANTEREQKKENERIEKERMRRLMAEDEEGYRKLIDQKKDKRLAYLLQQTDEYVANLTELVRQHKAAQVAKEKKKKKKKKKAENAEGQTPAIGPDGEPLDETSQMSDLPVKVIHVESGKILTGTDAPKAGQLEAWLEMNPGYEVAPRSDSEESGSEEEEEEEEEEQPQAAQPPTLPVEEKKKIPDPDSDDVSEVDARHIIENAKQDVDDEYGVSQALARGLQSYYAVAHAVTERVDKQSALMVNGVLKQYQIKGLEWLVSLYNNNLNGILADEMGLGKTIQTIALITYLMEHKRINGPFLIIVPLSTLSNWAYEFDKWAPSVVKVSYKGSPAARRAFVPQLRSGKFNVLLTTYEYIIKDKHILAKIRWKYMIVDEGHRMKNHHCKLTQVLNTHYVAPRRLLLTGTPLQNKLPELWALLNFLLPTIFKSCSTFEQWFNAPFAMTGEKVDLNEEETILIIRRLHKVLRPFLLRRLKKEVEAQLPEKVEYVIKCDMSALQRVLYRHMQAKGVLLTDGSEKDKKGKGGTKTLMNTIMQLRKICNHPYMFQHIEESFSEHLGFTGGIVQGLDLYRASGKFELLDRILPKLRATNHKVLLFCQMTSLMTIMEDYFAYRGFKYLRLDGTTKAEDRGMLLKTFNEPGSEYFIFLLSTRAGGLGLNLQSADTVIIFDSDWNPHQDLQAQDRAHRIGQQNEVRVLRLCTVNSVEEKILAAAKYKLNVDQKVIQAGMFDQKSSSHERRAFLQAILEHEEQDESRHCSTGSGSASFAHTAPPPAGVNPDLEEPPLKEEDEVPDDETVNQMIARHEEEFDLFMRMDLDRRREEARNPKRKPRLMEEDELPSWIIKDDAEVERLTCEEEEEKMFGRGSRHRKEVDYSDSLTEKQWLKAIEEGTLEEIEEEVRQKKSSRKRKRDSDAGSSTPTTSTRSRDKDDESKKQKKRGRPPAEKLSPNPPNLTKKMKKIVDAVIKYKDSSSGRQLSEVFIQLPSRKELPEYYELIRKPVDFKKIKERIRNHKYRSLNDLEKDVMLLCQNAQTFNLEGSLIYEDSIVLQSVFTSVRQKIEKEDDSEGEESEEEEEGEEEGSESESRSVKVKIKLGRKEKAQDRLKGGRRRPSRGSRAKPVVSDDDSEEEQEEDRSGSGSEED
UniProt Q8N9U0, sequence (Q8N9U0 whole entry, looked up): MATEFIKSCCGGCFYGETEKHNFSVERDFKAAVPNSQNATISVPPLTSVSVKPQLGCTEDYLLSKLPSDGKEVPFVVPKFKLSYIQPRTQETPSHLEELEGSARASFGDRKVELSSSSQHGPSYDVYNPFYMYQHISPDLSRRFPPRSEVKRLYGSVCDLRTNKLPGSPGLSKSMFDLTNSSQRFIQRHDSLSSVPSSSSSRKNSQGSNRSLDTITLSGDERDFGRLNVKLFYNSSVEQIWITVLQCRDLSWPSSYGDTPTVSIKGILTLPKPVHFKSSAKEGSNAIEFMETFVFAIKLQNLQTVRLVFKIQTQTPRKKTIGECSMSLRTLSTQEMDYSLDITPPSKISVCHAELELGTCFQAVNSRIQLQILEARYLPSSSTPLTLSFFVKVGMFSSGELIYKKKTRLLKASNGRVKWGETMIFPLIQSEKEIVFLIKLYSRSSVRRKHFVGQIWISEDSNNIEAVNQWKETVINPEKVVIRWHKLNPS
UniProt O60749, sequence (O60749 whole entry, looked up): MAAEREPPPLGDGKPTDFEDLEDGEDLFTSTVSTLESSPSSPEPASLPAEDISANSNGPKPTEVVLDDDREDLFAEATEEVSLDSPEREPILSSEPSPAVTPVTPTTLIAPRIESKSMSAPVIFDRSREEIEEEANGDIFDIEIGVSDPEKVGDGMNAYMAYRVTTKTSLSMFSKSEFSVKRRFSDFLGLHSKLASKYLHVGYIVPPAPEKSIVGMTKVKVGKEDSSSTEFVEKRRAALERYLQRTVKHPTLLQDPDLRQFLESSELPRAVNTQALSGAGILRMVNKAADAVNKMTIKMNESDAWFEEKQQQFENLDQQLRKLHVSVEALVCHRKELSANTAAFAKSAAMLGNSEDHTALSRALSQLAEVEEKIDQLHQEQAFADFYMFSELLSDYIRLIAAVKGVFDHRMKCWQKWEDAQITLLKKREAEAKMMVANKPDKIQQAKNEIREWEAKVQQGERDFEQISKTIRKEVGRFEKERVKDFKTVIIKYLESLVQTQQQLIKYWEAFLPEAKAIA
UniProt P78382, sequence (P78382 whole entry, looked up): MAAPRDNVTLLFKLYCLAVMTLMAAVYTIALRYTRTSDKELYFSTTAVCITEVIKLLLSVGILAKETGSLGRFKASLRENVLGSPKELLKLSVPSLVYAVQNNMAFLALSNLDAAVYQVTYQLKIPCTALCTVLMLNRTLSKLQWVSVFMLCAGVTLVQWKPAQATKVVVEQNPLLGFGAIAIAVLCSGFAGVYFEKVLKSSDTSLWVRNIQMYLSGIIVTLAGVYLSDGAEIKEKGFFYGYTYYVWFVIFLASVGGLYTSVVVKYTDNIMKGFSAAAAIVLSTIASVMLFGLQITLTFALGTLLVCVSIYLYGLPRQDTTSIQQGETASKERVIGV

Row | Target | log2 fold change (bafetinib) | log2 fold change [1] | log2 fold change (nilotinib) | log2 fold change [2] | log2 fold change (dasatinib) | log2 fold change [3] | log2 fold change [4] | log2 fold change [5] | log2 fold change (mubritinib) | log2 fold change (tipifarnib)
1 | SLC44A2 isoform 2 (UniProt Q8IWA5) | 0.058 (inactive) | -0.053 (inactive) | 0.13 (inactive) | 0.008 (inactive) | 0.064 (inactive) | 0.068 (inactive) | 0.084 (inactive) | -0.076 (inactive) | 0.045 (inactive) | 
2 | TAMM41 isoform 3 (UniProt Q96BW9) | -0.278 (active) | -0.041 (inactive) | -0.112 (inactive) | -0.005 (inactive) | -0.108 (inactive) | 0.026 (inactive) | 0.037 (inactive) | 0.028 (inactive) | -0.044 (inactive) | -0.043 (inactive)
3 | SSR3 isoform 2 (UniProt Q9UNL2) | -0.064 (inactive) | 0.034 (inactive) | -0.006 (inactive) | 0.029 (inactive) | 0.006 (inactive) | -0.047 (inactive) | 0.107 (inactive) | -0.167 (inactive) | 0.049 (inactive) | 0.084 (inactive)
4 | SYNE1 (UniProt Q8NF91) | -0.051 (inactive) | 0.008 (inactive) | 0.021 (inactive) | -0.281 (inactive) | -0.074 (inactive) | -0.074 (inactive) | 0.079 (inactive) | -0.098 (inactive) | 0.182 (inactive) | 
5 | TATDN2 (UniProt Q93075) | 0.088 (inactive) | -0.151 (inactive) | 0.137 (inactive) | -0.217 (inactive) | -0.042 (inactive) | -0.043 (inactive) | -0.059 (inactive) |  |  | 0.074 (inactive)
6 | TBC1D10B (UniProt Q4KMP7) | -0.01 (inactive) | 0.022 (inactive) | 0.013 (inactive) | -0.09 (inactive) | -0.064 (inactive) | -0.149 (inactive) | 0.07 (inactive) | 0 (inactive) | 0.013 (inactive) | 0.039 (inactive)
7 | STK11IP (UniProt Q8N1F8) | -0.06 (inactive) | 0.111 (inactive) | -0.081 (inactive) | 0.058 (inactive) | -0.19 (inactive) | 0.051 (inactive) | -0.068 (inactive) |  | -0.071 (inactive) | 0.034 (inactive)
8 | SRXN1 (UniProt Q9BYN0) | -0.011 (inactive) | -0.157 (inactive) | -0.017 (inactive) | -0.088 (inactive) |  | 0.093 (inactive) | 0.134 (inactive) | 0.056 (inactive) | 0.127 (inactive) | -0.149 (inactive)
9 | TAF6L (UniProt Q9Y6J9) |  | -0.078 (inactive) | 0.032 (inactive) | -0.048 (inactive) | -0.224 (inactive) | 0.046 (inactive) | -0.106 (inactive) | -0.018 (inactive) | 0.104 (inactive) | 0.055 (inactive)
10 | TM7SF2 (UniProt O76062) |  |  | -0.113 (inactive) | -0.059 (inactive) | -0.25 (inactive) | 0.018 (inactive) | 0.035 (inactive) | 0.046 (inactive) |  | -0.067 (inactive)
11 | SNX2 isoform 2 (UniProt O60749) | -0.163 (inactive) |  |  |  | -0.097 (inactive) |  | 0.16 (inactive) |  |  | -0.155 (inactive)
12 | SLC29A3 (UniProt Q9BZD2) | -0.111 (inactive) |  | -0.055 (inactive) | 0.127 (inactive) | -0.059 (inactive) | 0.012 (inactive) | 0.167 (inactive) | 0.102 (inactive) | 0.005 (inactive) | 0.035 (inactive)
13 | SLC35B1 isoform 2 (UniProt P78383) | -0.018 (inactive) |  | -0.065 (inactive) | 0.052 (inactive) | 0.142 (inactive) | -0.097 (inactive) | -0.13 (inactive) | -0.172 (inactive) | 0.016 (inactive) | 
14 | TC2N (UniProt Q8N9U0) |  |  | 0.052 (inactive) | -0.71 (active) | 0.068 (inactive) | -0.024 (inactive) |  | -0.153 (inactive) | 0.176 (inactive) | 
15 | SLC35B4 (UniProt Q969S0) | -0.12 (inactive) |  | 0.027 (inactive) | 0.016 (inactive) |  | 0.1 (inactive) |  |  | 0.032 (inactive) | 
16 | SLC46A1 (UniProt Q96NT5) |  | -0.016 (inactive) |  |  |  |  | -0.119 (inactive) |  |  | 
17 | TBC1D2 (UniProt Q9BYX2) |  | 0.213 (inactive) |  |  |  |  |  |  | -0.085 (inactive) | 
18 | SP2 (UniProt Q02086) |  |  |  |  | 0.001 (inactive) |  |  |  |  | 
19 | TCOF1 isoform 6 (UniProt Q13428) | 0.137 (inactive) |  | -0.102 (inactive) | 0.14 (inactive) |  | -0.033 (inactive) | 0.07 (inactive) | -0.061 (inactive) | -0.091 (inactive) | 
20 | SLC38A2 (UniProt Q96QD8) | -0.112 (inactive) |  | -0.037 (inactive) | 0.039 (inactive) | 0.047 (inactive) | 0.029 (inactive) | -0.055 (inactive) | 0.029 (inactive) | 0.017 (inactive) | -0.073 (inactive)
21 | TAOK2 (UniProt Q9UL54) |  | 0.092 (inactive) | -0.032 (inactive) | 0.048 (inactive) |  | -0.028 (inactive) |  | -0.093 (inactive) | 0.01 (inactive) | 0.014 (inactive)
22 | SMARCB1 (UniProt Q12824) |  | -0.277 (inactive) |  |  | -0.059 (inactive) |  | -0.122 (inactive) |  |  | 
23 | SUN1 isoform 9 (UniProt O94901) |  | -0.036 (inactive) | -0.014 (inactive) | -0.115 (inactive) | 0.007 (inactive) | -0.018 (inactive) | -0.141 (inactive) | -0.055 (inactive) | -0.021 (inactive) | 0.039 (inactive)

Row | Target | log2 fold change (bafetinib) | log2 fold change [1] | log2 fold change (nilotinib) | log2 fold change [2] | log2 fold change (dasatinib) | log2 fold change [3] | log2 fold change [4] | log2 fold change [5] | log2 fold change (mubritinib) | log2 fold change (tipifarnib)
24 | SLC8B1 (UniProt Q6J4K2) | -0.149 (inactive) | 0.006 (inactive) |  |  | -0.012 (inactive) |  | -0.019 (inactive) | 0.103 (inactive) |  | 0.058 (inactive)
25 | SLC35F6 (UniProt Q8N357) | -0.208 (inactive) |  | -0.037 (inactive) | -0.13 (inactive) | 0.078 (inactive) | 0.143 (inactive) | 0.049 (inactive) | 0.052 (inactive) | 0.072 (inactive) | 0.01 (inactive)
26 | SLC35A1 (UniProt P78382) | 0.005 (inactive) |  | -0.009 (inactive) | -0.055 (inactive) | 0.036 (inactive) | -0.02 (inactive) | 0.03 (inactive) | 0.067 (inactive) | 0.049 (inactive) | -0.022 (inactive)
27 | TANGO6 (UniProt Q9C0B7) | 0.033 (inactive) |  | -0.018 (inactive) | -0.066 (inactive) | -0.216 (inactive) | -0.006 (inactive) | 0.083 (inactive) | -0.048 (inactive) | 0.042 (inactive) | -0.067 (inactive)
28 | SLC27A1 (UniProt Q6PCB7) | 0.047 (inactive) |  | -0.087 (inactive) | -0.009 (inactive) | -0.152 (inactive) | 0.079 (inactive) | -0.053 (inactive) | 0.046 (inactive) | 0.431 (active) | 0.094 (inactive)
29 | TBP (UniProt P20226) | -0.039 (inactive) |  | 0.008 (inactive) | 0.093 (inactive) | 0.104 (inactive) | 0.079 (inactive) | -0.112 (inactive) | 0.036 (inactive) | 0.004 (inactive) | 0.013 (inactive)
30 | SMDT1 (UniProt Q9H4I9) | -0.138 (inactive) | 0.006 (inactive) |  |  | 0.005 (inactive) |  | 0.137 (inactive) |  | 0.068 (inactive) | 
31 | SMPD4 isoform 2 (UniProt Q9NXE4) | -0.026 (inactive) | 0.151 (inactive) |  |  | -0.285 (inactive) |  | 0.09 (inactive) |  | 0.108 (inactive) | -0.111 (inactive)
32 | SPAG9 isoform 4 (UniProt O60271) | -0.301 (inactive) |  | 0.073 (inactive) | -0.118 (inactive) |  | 0.022 (inactive) | -0.072 (inactive) | 0.11 (inactive) | 0.074 (inactive) | 
33 | SSBP4 (UniProt U3KPY3) |  |  |  |  |  |  |  |  | 0.046 (inactive) | 
34 | SOX5 (UniProt P35711) | -0.06 (inactive) |  | -0.437 (active) | -0.011 (inactive) |  | 0.211 (inactive) | 0.042 (inactive) | -0.039 (inactive) | 0.064 (inactive) | 0.027 (inactive)
35 | SLC39A1 (UniProt Q9NY26) |  | 0.116 (inactive) |  |  |  |  | -0.17 (inactive) |  |  | 
36 | TCOF1 isoform 3 (UniProt Q13428) |  | -0.005 (inactive) |  |  |  |  |  | -0.419 (inactive) |  | 
37 | TDP1 (UniProt Q9NUW8) |  |  |  |  |  |  | -0.1 (inactive) |  |  | 
38 | THAP9 (UniProt Q9H5L6) | 0.191 (inactive) |  | 0.03 (inactive) | -0.009 (inactive) | -0.082 (inactive) | -0.04 (inactive) | 0.119 (inactive) | 0.072 (inactive) | 0.17 (inactive) | 
39 | SLC9A6 isoform 3 (UniProt Q92581) | -0.096 (inactive) |  |  |  | 0.065 (inactive) |  | 0.048 (inactive) |  |  | 0.028 (inactive)
40 | TMBIM6 isoform 2 (UniProt P55061) | -0.135 (inactive) |  | -0.158 (inactive) | 0.028 (inactive) | -0.081 (inactive) | -0.037 (inactive) | 0.063 (inactive) | -0.073 (inactive) | 0.036 (inactive) | -0.269 (inactive)
41 | TM7SF3 (UniProt Q9NS93) | -0.147 (inactive) |  | -0.004 (inactive) | 0.005 (inactive) | 0.005 (inactive) | -0.029 (inactive) | -0.034 (inactive) | 0.034 (inactive) | 0.147 (inactive) | 0.019 (inactive)
42 | SSB (UniProt E7ERC4) |  | -0.025 (inactive) |  |  | -0.528 (inactive) |  |  |  | -0.063 (inactive) | 
43 | SMARCA4 (UniProt P51532) | 0.149 (inactive) | -0.118 (inactive) |  |  | 0.118 (inactive) |  | -0.036 (inactive) | 0.033 (inactive) | 0.101 (inactive) | 0.197 (inactive)
44 | SNRK (UniProt Q9NRH2) |  |  |  |  | -0.061 (inactive) |  |  |  |  | -0.079 (inactive)
45 | SREBF1 isoform 4 (UniProt P36956) | -0.357 (inactive) |  |  |  | -0.043 (inactive) |  |  |  | -0.004 (inactive) | 
46 | SYK (UniProt P43405) | 0.276 (inactive) |  |  |  | -0.356 (inactive) |  | 0.141 (inactive) | -0.041 (inactive) |  | 0.075 (inactive)

Source: the supplement of paper PMC10849652
